Bioassay records from PubChem BioAssay.
AHR act: AHR activators, primary screen, cell-based, luminescence, luciferase reporter, human; AHR-responsive luciferase reporter cells; activation, % at 5 µM; 2.5% of 320,000 active; in the data active means activation above about 47%
hgDAF12 agonist: H. glycines DAF-12 receptor agonists, primary screen, cell-based, luminescence, HEK293, GAL4 fusion, UAS-luciferase | HEK293 GAL4-hgDAF12 UAS-luciferase reporter, agonist luminescence; normalized to butyrate control | activation, % at 6.8 µM | 1.8% of 370,000 active;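 active means activation above a cutoff set at the mean of all screened compounds plus 3 SD, cut at about 10% in these data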
hcDAF-12 act: H. contortus DAF-12 nuclear receptor activators, primary screen, cell-based, luminescence, HEK293, lit1-tk-luc reporter; HEK293 hcDAF-12 lit1-tk-luc reporter; 0% DMSO, 100% Δ7-dafachronic acid; activation, % at 6.8 µM; 1.4% of 370,000 active; AID 652067, 2013;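 active means activation above the mean of all tested compounds plus 3 SD, cut at about 5.5% in these data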
ssDAF12 agonist: S. stercoralis DAF-12 nuclear receptor activators, primary screen, cell-based, luminescence, HEK293, GRIP1 co-expression, lit1-tk-luc. Nuclear hormone receptor DAF-12 (Strongyloides stercoralis). HEK293 ssDAF-12/GRIP1 lit1-tk-luc reporter; % of 3 µM dafachronic acid response. activation, % at 6.8 µM. 1% of 370,000 active. AID 652126, 2013;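 active means activation above the mean over all tested compounds plus 3 SD, cut at about 0.9% in these data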
DAX1 inh-1: DAX1 (NR0B1) inhibitors, primary screen, cell-based, HEK293, Gal4-DAX1, luciferase luminescence. Nuclear receptor subfamily 0 group B member 1 (Homo sapiens), P51843. HEK293 Gal4-DAX1 luciferase reporter. inhibition, % at 6.75 µM. 0.99% of 340,000 active. AID 504766, 2011;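 active means inhibition above the mean over all tested compounds plus 3 SD, cut at about 4.2% in these data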;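 further: inhibition shows as a rise in luminescence from relieved DAX1 repression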
DAX1 inh-2: DAX1 (NR0B1) inhibitors on StAR promoter, primary screen, cell-based, luminescence, SF-1 (NR5A1), full-length DAX-1; HEK293T StAR-luciferase reporter, SF-1/DAX-1 repression relief; 1.1% of 370,000 active; AID 652010, 2013; inhibition, % at 6.8 µM;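 active means inhibition above the mean over all tested compounds plus 3 SD, cut at about 3.6% in these data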;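 further: higher inhibition means more luminescence from relief of DAX-1 repression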
LXR ag: LXR agonists, Gal4 luciferase reporter, confirmation, counter-screen for hcDAF-12 agonist project, cell-based, luminescence, HEK293, H. contortus campaign; shares compounds with hcDAF-12 act; HEK293 Gal4-LXR tk-luc reporter, 24 h; normalized: DMSO 0%, positive control 100%; activation, % at 6.8 µM; 3,400 tested, under 10 active; AID 743027, 2013;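 active means mean percent activation of the reporter above a cutoff set as the average over tested compounds plus their standard deviation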
Target sequence (P55055 whole entry, looked up, the tested form may be a part): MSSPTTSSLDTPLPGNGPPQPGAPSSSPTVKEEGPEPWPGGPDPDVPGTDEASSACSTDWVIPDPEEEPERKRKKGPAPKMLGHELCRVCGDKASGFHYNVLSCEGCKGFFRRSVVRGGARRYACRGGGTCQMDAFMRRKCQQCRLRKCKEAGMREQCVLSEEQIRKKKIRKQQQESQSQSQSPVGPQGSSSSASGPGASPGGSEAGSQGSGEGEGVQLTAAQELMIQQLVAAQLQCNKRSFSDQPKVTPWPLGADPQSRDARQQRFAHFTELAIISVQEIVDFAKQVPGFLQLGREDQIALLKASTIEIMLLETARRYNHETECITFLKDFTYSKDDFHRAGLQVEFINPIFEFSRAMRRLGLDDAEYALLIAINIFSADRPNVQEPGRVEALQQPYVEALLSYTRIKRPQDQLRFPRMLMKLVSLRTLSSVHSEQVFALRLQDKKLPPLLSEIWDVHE
hcDAF12 ag: H. contortus DAF-12 receptor agonists, confirmation, cell-based, luminescence, HEK293, lit1-tk-luc, triplicate | shares compounds with hcDAF-12 act | HEK293 hcDAF-12 lit1-tk-luc reporter; % of Δ7-dafachronic acid response | activation, % at 6.8 µM | 61% of 3,400 active;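 active means mean activation across triplicate tests above the threshold derived from the earlier primary screen, cut at about 5.5% in these data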
hgDAF12 ag: H. glycines DAF-12 receptor agonists, confirmation, cell-based, luminescence, HEK293, GAL4-LBD fusion. shares compounds with hgDAF12 agonist. HEK293 GAL4-hgDAF12 luciferase reporter, agonist mode; percent of butyrate response. activation, % at 6.8 µM. 80% of 3,300 active. AID 743050, 2013;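 active means mean activation over triplicate wells above the hit cutoff derived from the earlier primary screen, cut at about 11% in these data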
LXR ag 2: LXR agonists, Gal4 luciferase reporter, confirmation, counter-screen for hgDAF-12 agonist project, cell-based, luminescence, HEK293, H. glycines campaign; shares compounds with hgDAF12 agonist; 24 h; activation, % at 6.8 µM; 3,300 tested, under 10 active; AID 743051, 2013;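 active means mean activation of the triplicate above a set limit carried over from the primary screen, none filed active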
Hits are given with their value; - = inactive; . = no result given. Sampled rows, rich in hits. Any-hit rate of the full collection: about 5.7%.

SMILES	AHR act	hgDAF12 agonist	hcDAF-12 act	ssDAF12 agonist	DAX1 inh-1	DAX1 inh-2	LXR ag	hcDAF12 ag	hgDAF12 ag	LXR ag 2
Cc1[nH]c2ccccc2c1C(=O)C(=O)NCC1CCCO1 (configuration not stated)	-	-	-	-	-	-	.	.	.	.
Nc1c(-c2cccs2)cnc2c(-c3ccc(F)cc3)cnn12	-	15.8	9.0	1.0	-	-	-	6.6	24.7	-
COc1ccc2[nH]c(=O)c(CN(C(=O)c3ccncc3)C(C)C)cc2c1	-	-	-	-	-	-	.	.	.	.
O=C(N/N=C/c1cc(Br)cs1)c1ccc2c(c1)OCCO2	-	14.8	6.6	-	.	-	-	-	23.6	-
Cc1ccc(N2Cc3ccccc3C2=O)cc1	-	16.0	12.1	1.5	5.4	-	-	8.8	17.2	-
C[C@H](CO)N1C[C@H](C)[C@@H](CN(C)C(=O)Nc2ccccc2F)Oc2ncc(Br)cc2C1=O	.	-	-	-	-	-	.	.	.	.
Cc1ccc(COc2ccc(/C=N/O)cc2)cc1	-	17.2	7.8	1.4	5.5	-	-	7.0	17.3	-
COc1ccccc1NC(CC(=O)c1ccccc1)C(=O)OCC(=O)c1ccc(C)cc1 (configuration not stated)	-	14	8.5	-	-	-	-	15	16	-
CCc1nnc(NC(=O)CSc2ccc(-c3nc4ccc(C)cc4[nH]3)cn2)s1	66	17	7.3	-	-	4.4	-	7.8	18	-
O=C(Nc1cccc(O)c1)c1c(O)c2ccccc2[nH]c1=O	-	13	14	3.9	5.0	-	-	15	24	-
Clc1ccc(-n2nnc(-c3cccnc3Cl)n2)cc1Cl	-	-	-	-	-	-	.	.	.	.
Cc1ccc(Cl)c(N/C=C/C(=O)c2ccccc2)c1	-	15	13	2.9	-	-	-	16	26	-
COC(=O)/C(C#N)=C/c1c[nH]c2ccccc12	-	-	8.1	-	-	-	-	9.9	.	.
Cc1cc(C)c2c(N)c(-c3nc4ccccc4[nH]3)sc2n1	55	13	16	2.6	5.0	-	-	10	14	-
Cc1cccc(N/C=C/C(=O)c2ccc(Cl)cc2)c1	-	14	6.6	-	4.7	-	-	6.9	22	-
CCn1c(COc2ccccc2C)nnc1SCC(=O)NC1CCCC1	-	-	-	-	-	-	.	.	.	.
CN(C)c1ccc(/C=C/c2ccc3ccccc3n2)cc1	-	.	.	.	-	.	.	.	.	.
Cc1nc(OCC(C)C)c2sc3nc4c(cc3c2n1)COC(C)(C)C4	-	-	-	-	.	-	.	.	.	.
O=C(c1ccccc1)n1c(=S)nc2ccccn21	-	16	15	1.1	-	-	-	14	17	-
C[C@@H]1O[C@H](C2CC2)Cc2[nH]c(=S)[nH]c(=O)c21	.	-	-	-	.	-	.	.	.	.
Cc1ccc(-c2nc3ccccc3nc2Cl)cc1	-	-	-	-	-	-	.	.	.	.
CCOc1ccc(C(=S)N2CCOCC2)cc1	-	-	-	-	-	-	.	.	.	.
CC(C)NC(=O)c1cc(-c2ccc3c(c2)OCO3)on1	-	13.9	6.6	-	-	-	-	-	14.1	-
Cc1csc2ncc(C(=O)NCCc3ccccc3)c(=O)n12	-	14	8.7	1.9	-	-	-	6.3	-	-
CCc1nnc(NC(=O)C2CCCCC2)s1	-	-	-	-	-	-	.	.	.	.
SMILES	AHR act	hgDAF12 agonist	hcDAF-12 act	ssDAF12 agonist	DAX1 inh-1	DAX1 inh-2	LXR ag	hcDAF12 ag	hgDAF12 ag	LXR ag 2
N#CC[n+]1cc(-c2ccc(Cl)cc2)n2c1CCC2	-	-	-	-	-	-	.	.	.	.
CCCCCCn1cc(CN2CC(N3CCN(C)CC3)CS2(=O)=O)nn1 (configuration not stated)	.	-	-	-	.	-	.	.	.	.
Cc1cccc(C)c1Nc1nnc(SCC(=O)NCc2ccco2)s1	-	-	-	-	-	-	.	.	.	.
Cc1ccccc1C(=O)Nn1cnc2ccccc2c1=O	-	15.1	9.8	1.7	-	-	-	8.6	-	-
O=C(C1CCCC1)N1CCCC(Nc2ccc(F)cc2)C1 (configuration not stated)	-	-	-	-	-	-	.	.	.	.
Cc1cc(CC(C)C)n(-c2nc3ccccc3c(=O)n2OCC(=O)N(C)C)n1	-	-	-	-	-	-	.	.	.	.
CCOc1ccccc1NC(=O)CSc1nnc(SCc2ccccc2)s1	.	-	-	-	.	-	.	.	.	.
CN(C)c1ccc(/C=C/c2nnnn2-c2ccccc2)cc1	-	17	11	-	-	-	-	6.1	22	-
Cn1c(=O)n(C)c2cc(NC(=O)c3ccc(F)cc3)c(Br)cc21	-	-	-	-	-	-	.	.	.	.
COc1ccccc1NCC(=O)N/N=C(\C)c1ccc(Br)s1	-	-	-	-	-	-	.	.	.	.
Cc1cc(C(=O)N/N=C/c2cccnc2)n[nH]1	-	-	-	-	-	-	.	.	.	.
O=[N+]([O-])c1ccc(NN=Cc2cccc(O)c2)nc1	.	18.4	10.1	-	5.6	-	-	-	20.7	-
Cc1nc(C)c(-c2csc(Nc3ccc(S(N)(=O)=O)cc3)n2)s1	.	-	-	-	-	-	.	.	.	.
COc1ccccc1C(=O)COC(=O)c1ccc(-n2cnnn2)cc1	-	-	-	-	-	-	.	.	.	.
COc1ccccc1C(=O)Nc1ccc2c(c1)OCCO2	-	13.6	6.8	-	-	-	-	6.6	14.0	-
